Drawing on PubChem BioAssay (NCI), this text covers growth for ten compounds.

Structures are written as SMILES. About 83,000 compounds went through this panel and 20% of them were active in at least one assay; those are over-represented in the sample as a whole.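 Cells were grown in 96-well plates and exposed to the test compound at a single concentration for 48 hours; results are reported as percent growth, with values below 10 considered active.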 Values without a mark were called inactive. The source made the active and inactive calls.

Common to all, as to assay: NCI-60 one-dose screen, 48 h (100 = growth as untreated, 0 = no growth, -100 = all killed)
For experiment [1], the system named is NCI-H23 lung. As to conditions: 10 µM.
Experiment [2] deals with A549/ATCC NSCLC. The note with it: 10 µM.
The subject of experiment [3] is K-562 leukemia. The note with it: 10 µM.
Experiment [4] deals with MDA-MB-231 breast. The note with it: 10 µM.
Experiment [5] concerns SNB-75 CNS. The note with it: 10 µM.
Experiment [6] has as its system SK-MEL-28 melanoma. The note with it: 10 µM.
Experiment [7] concerns UO-31 renal. The note with it: 10 µM.
The subject of experiment [8] is MOLT-4 leukemia. The note with it: 10 µM.
Experiment [9] has as its system SR leukemia. As to conditions: 10 µM.
The test system of experiment [10] is OVCAR-3 ovarian. The note with it: 10 µM.
Experiment [11] concerns HS 578T breast. As to conditions: 10 µM.
Experiment [12] deals with SW-620 colon. As to conditions: 10 µM.
Experiment [13] has as its system HCC-2998 colon. As to conditions: 10 µM.
Experiment [14] relates to MDA-MB-468 breast. The note with it: 10 µM unless noted.
For experiment [15], the system named is PC-3 prostate. The note with it: 10 µM.
The subject of experiment [16] is ACHN renal. The note with it: 10 µM.
The test system of experiment [17] is CAKI-1 renal. As to conditions: 10 µM.
Experiment [18] concerns BT-549 breast. As to conditions: 10 µM.
In experiment [19] the test system is KM12 colon. The note with it: 10 µM.
Experiment [20] concerns LOX IMVI melanoma. As to conditions: 10 µM.

For the compound `C[C@H]1[C@@H](CC(=O)N[C@@H](Cc2coc3ccccc23)B(O)O)O[C@@H]2OC3(C)CC[C@H]4[C@H](C)CC[C@@H]1[C@@]24OO3`, the growth is -65.9% (active) in experiment [1]; 19.1% in experiment [2]; 4.86% (active) in [3]; -92% (active) in experiment [4]; -19.3% (active) in experiment [5]; -49.4% (active) in [6]. Also, the growth in [7] is 18.3%; in experiment [8], 8.41% (active); in experiment [9], 17.4%; in experiment [10] it was -14.9% (active); in experiment [11], -4.2% (active); in experiment [12], 2.66% (active). The values for the growth in experiment [13] and in [14] were -97.2% (active) and -60.6% (active), respectively.
On to `COC(=O)C[C@](O)(CCC(C)C)C(=O)O[C@@H]1C(OC)=C[C@]23CCCN2CCc2cc4c(cc2[C@H]13)OCO4`, for which the growth was -68% (active) in [1]; -27.1% (active) in experiment [2]; 1.57% (active) in experiment [3]; -19% (active) in experiment [15]; -25.1% (active) in [16]; -13.1% (active) in [17]. Moreover, the growth is -7.96% (active) in experiment [8]; -26.9% (active) in [10]; -22.2% (active) in experiment [11]; -42% (active) in experiment [18]; -7.29% (active) in [12]; -89.9% (active) in [13]. Moreover, the growth in experiment [19] is -20.8% (active); in [14], -83.8% (active).
`CCC[Se]C(=O)c1ccc(C(=O)[Se]CCC)s1`: the growth in [1] was -49.2% (active); in experiment [2], -46.2% (active); in [3], 7.32% (active); in experiment [5] it was -31.2% (active); in experiment [6], -62.9% (active); in [7] it was -55.5% (active). The growth in experiment [8] is 7.32% (active); in experiment [9], 18.5%; in experiment [18], -86.4% (active); in experiment [14] it was -80.6% (active).
Take `CC12OOC(C)(OO1)C2CCC(=O)NCCCNc1ccnc2cc(Cl)ccc12` (stereo not given): the growth in experiment [1] is 68.8%; in [2], 87.8%; in experiment [3], 4.06% (active); in experiment [4], 82.7%; in experiment [6], 72%; in [7] it was -99.4% (active). Besides, the growth in experiment [16] is -100% (active); in experiment [8], 34.6%; in [9], -36.1% (active); in [11], 103%; in experiment [18], 121%; in experiment [12], 18.9%. Besides, the growth is 106% in experiment [13] and -52.7% (active) in experiment [14].
`Cc1c2oc3c(C)ccc(C(=O)N[C@@H]4C(=O)N[C@H](C(C)C)C(=O)N5CCC[C@H]5C(=O)N(C)CC(=O)N(C)[C@@H](C(C)C)C(=O)OC4C)c3nc-2c(C(=O)N[C@@H]2C(=O)N[C@H](C(C)C)C(=O)N3CC(=O)C[C@H]3C(=O)N(C)CC(=O)N(C)[C@@H](C(C)C)C(=O)OC2C)c(N)c1=O` (stereo not given in full): the growth in experiment [1] is -38.9% (active); in [2] it was 8.06% (active); in experiment [4], 1.92% (active); in experiment [15] it was 1.32% (active); in [11], 5.64% (active); in experiment [18], -9.76% (active). The growth is 6.93% (active) in [12], -20% (active) in experiment [13], 2.23% (active) in [19] and -37.7% (active) in experiment [14].
Consider `COc1cc2cc(C(=O)N3C[C@@H](CCl)c4c3cc(OC(=O)N3CCN(C)[C@@H]5CSSC[C@@H]53)c3ccccc43)[nH]c2c(OC)c1OC`, for which the growth in experiment [1] is -67.5% (active); in experiment [3], 10.1%; in experiment [4] it was -43.2% (active); in experiment [5], -87.6% (active); in experiment [7], -33.5% (active); in experiment [8] it was 3.8% (active). The growth in experiment [9] was 18.9%; in [11], -25.5% (active); in experiment [18], -82.6% (active); in experiment [12], -6.71% (active); in [13] it was -53.8% (active).
Consider `C[C@H]1[C@H](OC(=O)CCC(=O)N(CCCc2cn(-c3ccc(C#N)cc3)nn2)CCNc2ccnc3cc(Cl)ccc23)O[C@@H]2OC3(C)CC[C@H]4[C@H](C)CC[C@@H]1[C@@]24OO3`, for which the growth in [1] is 47.3%; in experiment [3], 6.77% (active); in experiment [4] it was 62.9%; in experiment [5], 72.1%; in [15], 33.9%; in experiment [6], 59.5%. For the same compound, the growth was 15% in experiment [7]; 40.8% in experiment [17]; 4.41% (active) in experiment [8]; -14.5% (active) in [9]; 45.2% in experiment [10]; 43% in [11]. For the same compound, the growth is 18.2% in experiment [12], 31.4% in experiment [19] and 46% in [14].
In the case of `CCOC(=O)C1=C(Nc2ccccc2)C(=O)OC12C(=O)Nc1ccccc12` (stereo not given), the growth in experiment [1] is 97.3%; in experiment [2], 112%; in experiment [3], 95.5%; in experiment [4] it was 104%; in experiment [16], 107%; in experiment [8] it was 108%. The growth is 97.3% in [9]; 106% in [11]; 103% in experiment [18]; 97.1% in experiment [12]; 115% in experiment [13]; 129% in [14].
Regarding `CC(C)C[C@H](NC(=O)CNC(=O)C[C@H]1O[C@@H]2OC3(C)CC[C@H]4[C@H](C)CC[C@@H]([C@H]1C)[C@@]24OO3)B(O)O`, the growth is -2.35% (active) in experiment [1]; 4% (active) in experiment [3]; -68% (active) in experiment [4]; 4.1% (active) in [15]; -86.4% (active) in experiment [20]; 15.5% in experiment [7]. Further, the growth was 19.2% in experiment [17]; 1.81% (active) in experiment [8]; 28.7% in experiment [9]; 7.9% (active) in experiment [11]; -83.5% (active) in [18]; 1.51% (active) in experiment [12]. The growth in experiment [13] was -95.1% (active); in experiment [14] it was -60.8% (active).
Consider `O=C(/C=C/c1ccc(Br)cc1)c1nc2ccccc2n1Cc1ccc(Br)cc1`, for which the growth was -36.3% (active) in [1]; 30% in experiment [2]; 0.898% (active) in experiment [3]; 18.7% in experiment [15]; -43.9% (active) in experiment [6]; -66.4% (active) in [7]. Further, the growth is -4.04% (active) in experiment [8]; -13.9% (active) in experiment [9]; -66.2% (active) in experiment [18]; 22.5% in experiment [19]; -74.3% (active) in [14].
